These results are taken from PubChem BioAssay AID372 (MTDP, 2006).

Several values for one entry are separate records, joined by “and”; a condition that tells them apart may be missing. Identical values can stand only once. Screen size: about 100,000 compounds; about 770 (0.77%) were called active. Rule as the data show it: active = inhibition above about 50%; inactive = the rest. The full list was thinned out, with actives kept by preference.

The experiment concerns the target Gag-Pol polyprotein (Human immunodeficiency virus type 1 group M subtype B (isolate HXB2)) (UniProt P04585). Kind of experiment: RNase H inhibition, HIV 1 Gag Pol polyprotein, FRET biochemical assay, screening (AID 372). The settings on record: HIV-1 RT RNase H, FRET RNA/DNA substrate fluorescence; at 10 µM; stronger effect = higher value.
As for `O=C(COc1ccc2ccccc2c1)N1CCN(Cc2ccccc2C(F)(F)F)CC1`, the inhibition (in general, how much of the control response was suppressed) was 51% (active).

Take `O=C(COc1ccc2ccccc2c1)N1CCN(Cc2ccc3c(c2)OCO3)CC1`: the inhibition was 17% (inactive).

On to `O=c1c2ccccc2nc(-c2ccc(Cl)cc2Cl)n1-c1nccs1`, for which the inhibition was 6% (inactive).

Take `O=C1NC(=S)NC(=O)C1=Cc1cccc(OS(=O)(=O)c2ccc3ccccc3c2)c1`: the inhibition was 53% (active).

Consider `O=C(COc1ccccc1)Nc1ccc(Cl)cc1C(=O)c1ccccc1`, for which the inhibition was 37% (inactive).

Consider `COc1cc(OC)c(OC)cc1C=C(C#N)C#N`, for which the inhibition is 4% (inactive).

On to `CN1C(=O)C(=Cc2ccc(-c3cccc([N+](=O)[O-])c3)o2)C(=O)N(C)C1=S`, for which the inhibition was 21% (inactive).

On to `C=CCN1C(=O)NC(=O)C(=Cc2cccn2C)C1=O`, for which the inhibition is 0% (inactive).

As to `CCOc1cccc(=[O+]CC)c2c(C)oc(C)c12`, the inhibition was 2% (inactive) and 12% (inactive).

Take `Cc1ccc(OCCn2cc(/C=C3/C(=O)NC(=O)N(Cc4ccco4)C3=O)c3ccccc32)cc1`: the inhibition was 52% (active).

Consider `Cc1ccccc1-n1c(/C=C/c2ccc(Br)cc2)nc2ccccc2c1=O`, for which the inhibition is 3% (inactive).

On to `N/C(=N\[N+](=O)[O-])N/N=C\c1ccc(-c2ccc(Cl)c([N+](=O)[O-])c2)o1`, for which the inhibition was 56% (active).

Take `COc1ccc(O)c(CN2CCN(c3ccccc3OC)CC2)c1`: the inhibition was 3% (inactive).

On to `O=C1NC(=S)NC(=O)C1=Cc1ccc(-c2ccc(C(=O)O)cc2)o1`, for which the inhibition is 14% (inactive).

As for `Cc1ccccc1CN1CCN(C(=O)COc2ccc3ccccc3c2)CC1`, the inhibition was 42% (inactive).

For the molecule `O=C1NC(=S)N(c2cccc(Cl)c2Cl)C(=O)/C1=C/c1ccc(-c2ccc(C(=O)O)cc2)o1`, the inhibition was 12% (inactive).

As for `COc1ccc(C=C(C#N)C#N)cc1C`, the inhibition was 44% (inactive).

Take `N#CC(C#N)=Cc1ccc(Cl)cc1Cl`: the inhibition is 3% (inactive).

For the molecule `COc1cc(/C=C(\C)[N+](=O)[O-])cc(OC)c1OC`, the inhibition was 4% (inactive).

For `O=c1c2ccccc2nc(-c2ccccn2)n1-c1ccc(Cl)cc1`, the inhibition was 4% (inactive).

Take `CSc1ccc(CN2CCN(c3ccccc3C)CC2)cc1`: the inhibition was 7% (inactive).

Regarding `CCOC(=O)C1=C(N)OC(C)=C(C(C)=O)C12C(=O)Nc1ccccc12` (centres undefined), the inhibition is 10% (inactive).

Regarding `CCOc1ccc(C=C2C(=O)NC(=S)NC2=O)cc1`, the inhibition is 12% (inactive).

On to `Cc1cc(C=C2C(=O)NC(=O)NC2=O)c(C)n1-c1ccc(Br)cc1`, for which the inhibition was 9% (inactive).

As for `COc1ccc(/C=C2/C(=O)N(c3ccccc3)C(=S)N(c3ccccc3OC)C2=O)c(OC)c1`, the inhibition is 5% (inactive).

`CCOC(=O)C1=C(C)OC(N)=C(C(=O)OCCOC)C12C(=O)Nc1ccccc12` (centres undefined): the inhibition is 0% (inactive).

With `CC(C)OC(=O)N1CCN(/C(N)=N/[N+](=O)[O-])CC1`, the inhibition is 7% (inactive).

Take `CCc1ccc(CN2CCN(C(=O)COc3ccc4ccccc4c3)CC2)cc1`: the inhibition was 19% (inactive).

In the case of `Cc1c(-c2ccc(C=C3C(=O)NC(=O)NC3=O)o2)ccc([N+](=O)[O-])c1C`, the inhibition is 18% (inactive).

With `O=C(c1cccs1)C1CN2CCC1CC2` (centres undefined), the inhibition was 0% (inactive).

`Cc1ccc(C)c(N2CCN(Cc3ccccc3Br)CC2)c1`: the inhibition was 6% (inactive).

On to `O=[N+]([O-])c1ccc(N2CCNCC2)cc1N1CCOCC1`, for which the inhibition was 3% (inactive).

Consider `CCN1C(=O)/C(=C/c2cccn2C)C(=O)NC1=S`, for which the inhibition is 51% (active).

For `C=CCN1C(=O)/C(=C\c2ccc(C)o2)C(=O)NC1=S`, the inhibition was 13% (inactive).

Turning to `COc1ccc(Br)cc1CN1CCN(C(=O)COc2ccc3ccccc3c2)CC1`, the inhibition was 42% (inactive).

Consider `N#CC(C#N)=Cc1ccc(C(F)(F)F)cc1`, for which the inhibition is 1% (inactive).

Regarding `O=C1NC(=S)NC(=O)C1=Cc1ccc(-c2ccc(C(=O)O)c(Cl)c2)o1`, the inhibition is 17% (inactive).

`O=C1NC(=S)NC(=O)C1=Cc1ccccc1OS(=O)(=O)c1ccc2ccccc2c1`: the inhibition was 21% (inactive).

Take `Cc1cc(-c2ccc(C=C3C(=O)NC(=S)NC3=O)o2)c(C)c([N+](=O)[O-])c1`: the inhibition is 27% (inactive).

For the molecule `O=C1NC(=O)C(=Cc2cn(-c3ccccc3)nc2-c2ccc(F)cc2)C(=O)N1`, the inhibition is 53% (active).

As to `O=C1NC(=S)NC(=O)C1=Cc1ccc(OCc2ccc(Br)cc2)cc1`, the inhibition is 59% (active).

With `N/C(=N\[N+](=O)[O-])N/N=C/c1ccc(-c2ccc(Cl)cc2)o1`, the inhibition is 6% (inactive).

Consider `O=C1NC(=S)NC(=O)C1=Cc1ccc(-c2ccc(Br)c(Cl)c2)o1`, for which the inhibition was 54% (active).

For the molecule `Cc1cc(C)cc(N2C(=O)NC(=O)/C(=C\c3cccn3-c3ccccc3)C2=O)c1`, the inhibition is 28% (inactive).

For `CC12CCC3C(CC=C4CC(O)CCC43C)C1C/C(=C\c1ccc([N+](=O)[O-])cc1)C2=O` (centres undefined), the inhibition was 55% (active).

`C=CCN1C(=O)NC(=O)/C(=C/c2ccc(O)c(O)c2)C1=O`: the inhibition is 60% (active).

For `Oc1c(I)cc(I)cc1CN1CCN(c2ccccc2F)CC1`, the inhibition was 8% (inactive).

Take `CN1C(=O)/C(=C\c2cn(Cc3ccccc3)c3ccccc23)C(=O)NC1=S`: the inhibition is 15% (inactive).

Regarding `CN1C(=O)C(=Cc2ccc(N3CCCCCC3)o2)C(=O)N(C)C1=S`, the inhibition is 26% (inactive).

For `C=CCOC(=O)C1=C(C)OC(N)=C(C(=O)OCC)C12C(=O)Nc1ccccc12` (centres undefined), the inhibition was 2% (inactive).

With `C/C(=C\c1ccc(Cl)cc1Cl)[N+](=O)[O-]`, the inhibition was 51% (active).

Regarding `Cc1cc([N+](=O)[O-])c(C)cc1-c1ccc(C=C2C(=O)NC(=O)NC2=O)o1`, the inhibition is 16% (inactive).

Regarding `COc1ccc(C2c3c(c4ccccc4oc3=O)Oc3c2c(=O)oc2ccccc32)cc1Cn1nc(C)c([N+](=O)[O-])c1C`, the inhibition is 16% (inactive).

For the molecule `O=Cc1cn(Cc2c(Cl)cccc2Cl)c2ccccc12`, the inhibition was 34% (inactive).

For `Cc1cc(-c2ccc(C=C3C(=O)NC(=S)NC3=O)o2)cc([N+](=O)[O-])c1C`, the inhibition was 35% (inactive).

In the case of `Clc1ccc(N2CCN(CCc3ccccc3)CC2)cc1`, the inhibition is 14% (inactive).

As for `COc1ccc(CN2CCN(CCO)CC2)c(OC)c1`, the inhibition was 9% (inactive).

For the molecule `Cc1cc(OCc2ccc(Cl)cc2)c2c3c(c(=O)oc2c1)CCC3`, the inhibition was 3% (inactive).

On to `CN1C(=O)C(Cc2c[nH]c3ccccc23)C(=O)N(C)C1=O`, for which the inhibition is 0% (inactive).

Turning to `C=CCN1C(=O)NC(=O)/C(=C/c2ccc(-c3cc([N+](=O)[O-])ccc3Cl)o2)C1=O`, the inhibition is 22% (inactive).

Regarding `Cn1cccc1/C=C1/C(=O)NC(=S)N(c2ccc(Cl)cc2)C1=O`, the inhibition was 41% (inactive).

`O=[N+]([O-])c1ccc(N2CCCC2)c(F)c1Br`: the inhibition is 34% (inactive).

Regarding `COc1cccc(C=C2C(=O)NC(=S)NC2=O)c1`, the inhibition was 7% (inactive).

`O=C(COc1ccc2ccccc2c1)N1CCN(Cc2ccc(F)cc2)CC1`: the inhibition was 0% (inactive).

`CC(=O)OC1CCC2(C)C(=CCC3C4C/C(=C\c5ccc([N+](=O)[O-])cc5)C(=O)C4(C)CCC32)C1` (centres undefined): the inhibition is 9% (inactive).

With `COc1ccc(Br)cc1CN1CCN(C(=O)COc2ccccc2)CC1`, the inhibition is 42% (inactive).

As for `COc1cccc(C=C2C(=O)NC(=O)NC2=O)c1OC`, the inhibition is 10% (inactive).

`CN1C(=O)NC(=O)/C(=C/c2ccc(-c3cccc([N+](=O)[O-])c3)o2)C1=O`: the inhibition is 14% (inactive).

For `CCN(CC)C(=O)c1ccc(NC(C)=O)cc1`, the inhibition is 9% (inactive).

As for `Cc1ccc(-c2nn(-c3ccccc3)cc2C=C2C(=O)NC(=S)NC2=O)o1`, the inhibition was 21% (inactive).

On to `COc1cc(C)c(C=C(C#N)C#N)cc1C`, for which the inhibition is 50% (active).

Regarding `O=C1NC(=O)C(=Cc2ccccc2F)C(=O)N1`, the inhibition is 3% (inactive).

As to `O=C(COc1ccc2ccccc2c1)N1CCN(Cc2ccccc2[N+](=O)[O-])CC1`, the inhibition is 50% (active).

Consider `COc1ccc(N2C(=O)/C(=C\c3ccoc3)C(=O)NC2=S)cc1`, for which the inhibition was 44% (inactive).

Take `O=C1NC(=O)C(=Cc2cccn2-c2ccc(Br)cc2)C(=O)N1`: the inhibition was 50% (active).

Take `O=C(COc1ccc2ccccc2c1)N1CCN(Cc2ccc([N+](=O)[O-])cc2)CC1`: the inhibition was 13% (inactive).

As for `CN1C(=O)NC(=O)/C(=C/c2ccc(-c3ccc([N+](=O)[O-])cc3Br)o2)C1=O`, the inhibition was 26% (inactive).

On to `Cc1ccc(-n2c(C)cc(/C=C3/C(=O)NC(=O)N(Cc4ccco4)C3=O)c2C)cc1`, for which the inhibition was 16% (inactive).

As for `O=[N+]([O-])c1ccccc1CNCCc1ccc(F)cc1`, the inhibition is 1% (inactive).

Consider `O=C1NC(=S)NC(=O)C1=Cc1ccc(-c2cc(Cl)ccc2Cl)o1`, for which the inhibition was 0% (inactive).

Consider `O=C1NC(=S)N(c2cccc(Br)c2)C(=O)/C1=C/c1ccco1`, for which the inhibition is 98% (active).

For the molecule `Cc1cc(-c2ccc(C=C3C(=O)NC(=O)NC3=O)o2)ccc1[N+](=O)[O-]`, the inhibition was 67% (active).

On to `O=C1NC(=S)NC(=O)C1=Cc1ccc(-c2ccc(Cl)c(Cl)c2)o1`, for which the inhibition was 0% (inactive).

For `Cc1cccc(-n2c(/C=C3\C(=O)Nc4ccccc43)nc3ccc(I)cc3c2=O)c1`, the inhibition was 15% (inactive).

On to `O=C1NC(=O)N(Cc2ccco2)C(=O)/C1=C\c1ccc(-c2cccc([N+](=O)[O-])c2)o1`, for which the inhibition was 57% (active).

On to `O=C1NC(=O)N(Cc2ccco2)C(=O)/C1=C\c1cn(Cc2ccccc2)c2ccccc12`, for which the inhibition was 23% (inactive).

On to `Cc1cccc(-n2c(/C=C/c3ccco3)nc3ccccc3c2=O)c1`, for which the inhibition is 4% (inactive).

For `C=CCN1C(=O)/C(=C\c2ccc(-c3cccc(Cl)c3Cl)o2)C(=O)NC1=S`, the inhibition was 55% (active).

As to `COc1ccc(CN2CCN(Cc3cccc(OC)c3)CC2)cc1`, the inhibition is 7% (inactive).

For the molecule `O=C1NC(=O)C(=Cc2ccc(N3CCOCC3)c([N+](=O)[O-])c2)C(=O)N1`, the inhibition is 0% (inactive).

With `O=C(Nc1ccc(Cl)cc1C(=O)c1ccccc1)c1ccc([N+](=O)[O-])cc1`, the inhibition was 16% (inactive).

In the case of `COc1ccc(OCC(=O)Nc2ccc(Br)cc2C(=O)c2ccccc2)cc1`, the inhibition is 51% (active).

For the molecule `Cc1ccc(C)c(COc2cc(C)cc3oc(=O)c4c(c23)CCC4)c1`, the inhibition is 0% (inactive).

As to `CSc1ccc(C2C(C#N)=C(N)Oc3c2c(=O)oc2ccccc32)cc1` (centres undefined), the inhibition was 7% (inactive).
